Active and inactive are the calls of the source. Rule for the calls: active = hit-call score of the fitted dose curve at least 0.9, where 1 is the maximum; inactive = score below 0.9.
target: rat Vesicular Monoamine Transporter (VMAT2), Slc18a2 (gene 25549) (UniProt Q01827); assay: ERF_TW_TR_rSLC18A2: Eurofins (ERF) Radioligand Binding LeadHunter Assay for rat Vesicular Monoamine Transporter (VMAT2) Antagonism
Description: ERF_TW_TR_rSLC18A2 is a biochemical, single-readout assay that uses extracted gene-proteins in a cell-free assay. Measurements were taken 0.5 hour after chemical dosing in a 96-well plate. See VMAT2 Rat Vesicular Monoamine Transporter Binding (Antagonist Radioligand) Assay, Panlabs.ERF_TW_TR_rSLC18A2 is an assay component calculated from the ERF_TW_TR_rSLC18A2 assay. It is designed to measure radioligand binding using a type of binding reporter as detected by scintillation counting with radiometry technology.Data from the assay component ERF_TW_TR_rSLC18A2 was analyzed at the assay endpoint, ERF_TW_TR_rSLC18A2, in the positive analysis fitting direction relative to DMSO as the negative control and baseline of activity. Using a type of binding reporter, loss-of-signal activity can be used to understand changes in transporter binding as they relate to gene SLC18A2. To generalize the intended target to other relatable targets, this assay endpoint is annotated to the transporter intended target family, where the subfamily is vesicular transporter.
This assay measures binding of [3H]Dihydrotetrabenazine to sites associated with the vesicular monoamine uptake transporter. […] Membranes are filtered and washed, the filters are then counted to determine [3H]Dihydrotetrabenazine specifically bound. […]

Chain of rat Vesicular Monoamine Transporter (VMAT2), Slc18a2 (gene 25549) (Q01827 whole entry, looked up): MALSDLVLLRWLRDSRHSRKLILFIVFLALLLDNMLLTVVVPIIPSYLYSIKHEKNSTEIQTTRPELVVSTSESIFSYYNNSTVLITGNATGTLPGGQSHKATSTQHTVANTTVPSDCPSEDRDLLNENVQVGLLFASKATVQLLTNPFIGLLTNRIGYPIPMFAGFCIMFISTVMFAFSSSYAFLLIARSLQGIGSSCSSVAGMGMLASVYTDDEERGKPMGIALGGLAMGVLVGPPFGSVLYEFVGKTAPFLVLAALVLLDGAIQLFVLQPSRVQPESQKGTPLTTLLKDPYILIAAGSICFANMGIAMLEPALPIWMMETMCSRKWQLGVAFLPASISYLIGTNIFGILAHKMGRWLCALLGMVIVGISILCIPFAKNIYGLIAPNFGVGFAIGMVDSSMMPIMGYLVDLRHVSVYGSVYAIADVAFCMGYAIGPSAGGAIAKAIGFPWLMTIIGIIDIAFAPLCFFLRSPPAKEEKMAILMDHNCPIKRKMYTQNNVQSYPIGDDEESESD

Compound	AC50
O=C(/C=C/c1ccc(O)cc1)CC(=O)/C=C/c1ccc(O)cc1	0.283 µM (active)
COc1cc(CCC(=O)CC(=O)CCc2ccc(O)c(OC)c2)ccc1O	5 µM (active)

From PubChem BioAssay AID2284199 (EPA ToxCast)
